Pol eta inh-1 – inhibitors of human DNA polymerase eta; hit rate 1.2% among 390,000; Q9Y253; recombinant Pol eta, fluorescent DNA replication assay; Potency, µM (titrated, usually from 114 µM), for inactives: top-dose activity change, negative = inhibition, hits mostly inhibitors; note: potency is the fitted concentration of half-maximal effect; % is set by controls: 0 for no effect and ±100 for the full control effect
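Pol eta (10 nM) was preincubated with compounds for 15 min at room temperature, after which fluorescent replication substrate (50 nM final) was added to start the reaction. Fluorescence was read kinetically at 0 and 10 min.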
Pol beta inh – inhibitors of human DNA polymerase beta; Potency, µM (highest dose often 114 µM), for the others: at the highest dose activity change, negative = inhibition, actives largely listed as inhibitors; P06746; hit rate 1.3% among 340,000; AID 485314; Pol beta primer extension/strand displacement, fluorescence kinetic; note: potency is the fitted concentration of half-maximal effect; % is set by controls: 0 for no effect and ±100 for the full control effect
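Pol beta (10 nM) was preincubated with compound for 15 min at room temperature. The reaction was then started with 50 nM substrate and read immediately and after a further 10 min at room temperature.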
Pol kappa inh-1 – blocks human DNA polymerase kappa activity; AID 588579; hit rate 0.53% among 400,000; Potency, µM (doses to about 107 µM), inactives show at the highest dose activity, negative = inhibition, usual class: inhibitors; purified Pol kappa, fluorescent DNA synthesis assay, 10 min; note: potency is the fitted concentration of half-maximal effect; % is set by controls: 0 for no effect and ±100 for the full control effect
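Inhibition of 10 nM Pol kappa is measured by a fluorescent read-out at 0 and 10 min following addition of 50 nM substrate (final), with a 15-min room-temperature compound preincubation.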
FEN1 inhibitor – inhibitors of human flap endonuclease 1; Potency, µM (titrated, usually from 114 µM), without a hit: at the highest dose activity change, negative = inhibition, most hits filed as inhibitors; Recombinant FEN1 flap cleavage, fluorescence, 15 min; AID 588795; hit rate 0.35% among 390,000; P39748; note: potency is the fitted concentration of half-maximal effect; % is set by controls: 0 for no effect and ±100 for the full control effect; nearly all actives have a fitted effect of over 65% in size
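With each library titrated from low to high concentration, compounds met 10 nM FEN1 for 15 min at room temperature before 50 nM substrate was added; readings at 0 and 15 min fed four-parameter Hill curve fits.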
Tb PGK inh – inhibitors of T. brucei phosphoglycerate kinase; PGK/GAPDH coupled, Kinase-Glo luminescence, 60 min; AID 602233; P07378; Potency, µM (top dose mostly 57.5 µM), for the others: top-dose activity change, negative = inhibition, actives largely listed as inhibitors; hit rate 0.043% among 380,000; note: potency is the fitted concentration of half-maximal effect; % is set by controls: 0 for no effect and ±100 for the full control effect; nearly all actives have a fitted effect of over 60% in size
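Luminescent ATP detection (Kinase-Glo Plus) follows a 60-minute room-temperature incubation, with wells lacking PGK as controls. Buffer: 100 mM TEA (pH 7.6), 5 mM MgCl2, 0.01% Tween-20. Coupling enzyme GAPDH (100 nM final) supplies unstable 1,3-BPG in-well.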
POLI inh – inhibitors of human DNA polymerase iota | Pol iota fluorescent replication assay, 10 min | Potency, µM (doses to about 115 µM), inactives show top-dose activity, negative = inhibition, actives largely listed as inhibitors | hit rate 1% among 390,000 | AID 588590; note: potency is the fitted concentration of half-maximal effect
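Fluorescent replication assay read twice, at 0 min and 10 min after adding 50 nM (final) substrate. Enzyme (10 nM) and compounds were first incubated 15 min at room temperature; enzyme-free buffer wells were negative controls.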
GALK confirm – confirmation of human galactokinase (GALK) inhibitors | AID 2015 | shares compounds with Pol eta inh-1 | hit rate 70% among 150 | purified GALK, Kinase-Glo ATP depletion luminescence | Potency, µM (series often up to 115 µM), for the others: at the top dose activity, negative = inhibition, usual class: inhibitors
GALK redox cs – counter-screen for GALK inhibitors: redox cycling H2O2 generation | shares compounds with Pol eta inh-1 | Phenol red-HRP H2O2 redox cycling, absorbance 600 nm | Potency, µM (top dose mostly 115 µM), without a hit: at the top dose activity change, negative = H2O2 signal, most hits filed as inhibitors | hit rate 40% among 150 | AID 2035
HEK293 tox – counter-screen for GALK inhibitors: HEK293 cell cytotoxicity; shares compounds with Pol eta inh-1; HEK-293 viability, ATP luminescence (CellTiter-Glo), 24/48 h; Potency, µM (doses to about 46.1 µM), inactives show at the highest dose activity change, negative = cytotoxicity, most hits filed as inhibitors; hit rate 10% among 170; AID 2547; note: potency is the fitted concentration of half-maximal effect; % is set by controls: 0 for no effect and ±100 for the full control effect
Pol kappa inh-2 – confirmation of human DNA polymerase kappa inhibitors; shares compounds with Pol eta inh-1; purified Pol-kappa, fluorescent strand-displacement substrate; Potency, µM, hits mostly inhibitors; hit rate 76% among 920; AID 720501; note: potency is the fitted concentration of half-maximal effect
Pol eta inh-2 – confirmation of human DNA polymerase eta inhibitors; shares compounds with Pol eta inh-1; Pol eta primer extension, TAMRA/BHQ fluorescence, 10 min; Potency, µM, most hits filed as inhibitors; hit rate 64% among 2,600; AID 720502; note: potency is the fitted concentration of half-maximal effect
The depositor's hits bear a star; i = inactive; ? = inconclusive; nt = no result given; [ ] = dose if it differs, or a comment. This is a sample that favours compounds with a hit; in the whole collection about 2.4% have one here. Calls come from the whole dose curve; as a rule, active = well fitted curve in the direction sought with a large enough effect; inconclusive = small, poorly fitted or top-dose-only effect, or another doubt; inactive = no such curve, though single readings can be large; an effect the other way counts as inactive or inconclusive.

SMILES	Pol eta inh-1	Pol beta inh	Pol kappa inh-1	FEN1 inhibitor	Tb PGK inh	POLI inh	others
CS(=O)(=O)N1Cc2ccccc2CC1C(=O)OCC(=O)NCCc1ccc(S(N)(=O)=O)cc1 (stereo unspecified)	-15.2%	nt	-2.9%	11.3%	-6.2%	28.9%
Cn1c(SCC(=O)N2CCCc3ccccc32)ncc(C(=O)Nc2ccccc2)c1=O	-16.3%	8.5%	0.6%[60.1 µM]	3.9%	-10.5%	6.5%
COC(=O)C1=C[C@@H](C(=O)OC)C2C3=C(C(=O)[C@@]2(C)NC(=O)c2ccccc2)[C@H](C)[C@@H]2C(=O)N(C)C(=O)[C@@H]2[C@@H]3C1 (stereo partly specified)	nt	nt	-0.2%	-7.6%	nt	?
Cc1nn(CCc2nn[nH]n2)c2nc(-c3ccc(C4CCCCC4)cc3)cc(C(F)(F)F)c12	44.7µM*	?	-34.9%	?	9.5%	28.9%	Pol eta inh-2=?
O=C(Nc1ccc2oc(-c3ccccc3)nc2c1)c1ccc2c(c1)OCCO2	-14.0%	35.5%	-16.2%	-3.4%	-4.8%	-7.8%
COc1cc(NC(=O)c2ccc3c(SCC(=O)O)c4c(nc3c2)CCC4)cc(OC)c1OC	17.8µM*	-4.5%	?	1.7%	2.0%	?	Pol eta inh-2=53.6*
CC(=O)OCC(=O)c1c[nH]c2ccccc12	-17.6%	-0.2%	2.8%	20.7%	5.5%	20.8%
CC1(C)CC[C@]2(C(=O)O)CC[C@]3(C)C(=CC[C@@H]4[C@@]5(C)CC[C@H](O[C@@H]6O[C@H](C(=O)O)[C@@H](O)[C@H](O[C@@H]7OC[C@H](O)[C@H](O)[C@H]7O)[C@H]6O)C(C)(C)[C@@H]5CC[C@]43C)[C@@H]2C1	50.1µM*	nt	?	-6.7%	-9.1%	?	Pol kappa inh-2=?
Cc1ccc(C(=O)Oc2ccc(/C=C3\C(=N)N4N=C(N5CCOCC5)SC4=NC3=O)cc2)cc1	-4.5%	-27.2%	?	-3.7%	1.5%	?
CCOC(=O)CC(NC(=O)CCc1c(C)nc2cc(-c3ccccc3)nn2c1C)c1ccc(C)cc1 (stereo unspecified)	-18.6%	21.8%	-11.5%	3.9%	i	74.4%
Cc1ccc2nc(-c3ccc(NC(=O)CSCC(=O)O)cc3)sc2c1	1.5%	-15.5%	-19.4%	-8.5%	i	1.9%
CCN1CCN(CCNC(=O)c2ccc3nc(-c4cccc(C)c4)c(-c4cccc(C)c4)nc3c2)CC1	-25.2%	19.1%	11.8%	9.5%	i	-0.9%	GALK confirm=?;GALK redox cs=-27.4%;HEK293 tox=?
C[C@H](NC(=O)C1CCC(CNC(=O)[C@@H]2CCCN2C(=O)OC(C)(C)C)CC1)C(=O)O (stereo partly specified)	-12.9%	-28.1%	2.4%	16.4%	1.2%	22.1%	GALK confirm=-2.4%;GALK redox cs=2.0%;HEK293 tox=2.2%
COc1ccc(S(=O)(=O)Nc2cccc(S(=O)(=O)N3CCCCCC3)c2)cc1	-16.8%	20.1%	-6.6%	8.5%	i	-1.9%
COCc1cc(CN2CCCC2)c(O)c2ncccc12	-8.1%	-1.8%	-16.3%	?	nt	62.7%	GALK confirm=1.3%;GALK redox cs=-2.5%;HEK293 tox=?
O=C(COc1ccc(F)cc1)Nc1nc(-c2cccnc2)cs1	35.5µM*	nt	nt	nt	-6.9%	nt	Pol eta inh-2=?
